In the supplement of paper PMC7695840:
Counter-ions that a name gives are not always drawn.

Columns and labels:
[1] = test system: Staphylococcus aureus MW2 delta-mecA (mecA-); experiment: normalized GFP fluorescence (growth of mecA- strain) (fraction of control range); higher = more growth of mecA- strain; conditions: compound concentration: 150 uM; cefoxitin: subinhibitory; fluorescent label: GFP
Method in brief: (§1)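 Single-replicate 1536-well plates carried 150 μM compound (1.5% DMSO), onto which 5 µL/well of a 1:1 mix of pre-induced S. aureus MW2 cells was dispensed: gene-carrying cells tagged with DsRed and deletion cells tagged with GFP, in LB with a subinhibitory antibiotic dose set daily. Incubation ran 20 h at 37 °C, 90% humidity, unshaken, followed by DsRed (540/590) and GFP (485/520) reads. Per-plate scaling of each channel used single-strain control medians, and plates with high untreated ratios and rows with DsRed/GFP >10 were excluded.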

[2] = test system: Staphylococcus aureus MW2 (mecA+); experiment: normalized DsRed fluorescence (growth of mecA+ strain) (fraction of control range); higher = more growth of mecA+ strain; conditions: compound concentration: 150 uM; cefoxitin: subinhibitory; fluorescent label: DsRed
Method in brief: as §1

Structure (SMILES)	normalized GFP fluorescence [1]	normalized DsRed fluorescence [2]
CC1=C(/C=C/C(C)=C/C=C/C(C)=C\C(=O)O)C(C)(C)CCC1 [Isotretinoin]	0.0743	1.06
CN1CCN2c3ncccc3Cc3ccccc3C2C1 (stereo unspecified) [Mirtazapine (Remeron, Avanza)]	0.214	1.07
CCCNS(=O)(=O)Nc1ncnc(OCCOc2ncc(Br)cn2)c1-c1ccc(Br)cc1 [Macitentan]	0.0399	0.379
CCN[C@H]1C[C@H](C)S(=O)(=O)c2sc(S(N)(=O)=O)cc21 [Dorzolamide HCL]	0.422	0.697
OC(Cn1cncn1)(Cn1cncn1)c1ccc(F)cc1F	0.417	0.746
CC(=O)NCCCS(=O)(=O)O	0.628	0.742
CC(=O)O[C@]1(C(C)=O)CC[C@H]2[C@@H]3C[C@H](C)C4=CC(=O)CC[C@]4(C)[C@H]3CC[C@@]21C	0.145	0.759
C[N+](C)(C)CC(=O)O	0.229	0.899
CC(=O)O[C@]1(C(C)=O)CC[C@H]2[C@@H]3C=C(Cl)C4=CC(=O)[C@@H]5C[C@@H]5[C@]4(C)[C@H]3CC[C@@]21C	0.239	0.593
CCCNCC(O)COc1ccccc1C(=O)CCc1ccccc1 (stereo unspecified)	0.19	1.05
N[C@@H](Cc1cc(I)c(Oc2cc(I)c(O)c(I)c2)c(I)c1)C(=O)O	0.297	0.575
CC(=O)Nc1cccc(-n2c(=O)n(C3CC3)c(=O)c3c(Nc4ccc(I)cc4F)n(C)c(=O)c(C)c32)c1	0.179	1.12
Cc1ccnc2c1NC(=O)c1cccnc1N2C1CC1	0.755	0.431
COc1ccc2c(c1OC)C(=O)O[C@@H]2[C@H]1c2c(cc3c(c2OC)OCO3)CCN1C	0.473	0.698
O=C(/C=C/c1cccc(S(=O)(=O)Nc2ccccc2)c1)NO [Belinostat (PXD101)]	0.364	1.16
COc1ccc2[nH]cc(CCNC(C)=O)c2c1 [Melatonin]	0.484	0.734
C=CC[N+]1([C@H]2C[C@H]3[C@@H]4CC[C@H]5C[C@H](O)[C@@H](N6CCOCC6)C[C@]5(C)[C@H]4CC[C@]3(C)[C@H]2OC(C)=O)CCCC1	0.279	0.667

Structure (SMILES)	normalized GFP fluorescence [1]	normalized DsRed fluorescence [2]
CCCCNc1ccc(C(=O)OCCN(C)C)cc1	0.243	0.719
CN1CCC(=C2c3ccccc3C=Cc3ccccc32)CC1	0.0037	1.31
CC1CCC(NC(=O)N(CCCl)N=O)CC1 (stereo unspecified)	0.55	0.439
Nc1nc2[nH]cnc2c(=S)[nH]1	0.329	1.33
CC1(C)O[C@@H]2C[C@H]3[C@@H]4C[C@H](F)C5=CC(=O)C=C[C@]5(C)[C@@]4(F)[C@@H](O)C[C@]3(C)[C@]2(C(=O)CO)O1	0.372	0.706
CNC(=O)c1ccc(N2C(=S)N(c3ccc(C#N)c(C(F)(F)F)c3)C(=O)C2(C)C)cc1F [MDV3100 (Enzalutamide)]	0.245	0.592
Clc1ccc(CSC(Cn2ccnc2)c2ccc(Cl)cc2Cl)cc1 (stereo unspecified)	-0.00367	0.00806
Cc1ccc(NC(=O)c2ccc(CN3CCN(C)CC3)cc2)cc1Nc1nc(-c2cccnc2)cs1 [Masitinib (AB1010)]	0.0914	0.633
CCC(NC(C)C)C(O)c1ccc(O)c(O)c1 (stereo unspecified)	0.38	0.581
CCC(=O)OCC(=O)[C@@]1(OC(=O)CC)[C@@H](C)C[C@H]2[C@@H]3CCC4=CC(=O)C=C[C@]4(C)[C@@]3(Cl)[C@@H](O)C[C@@]21C	0.322	0.958
OC[C@H]1O[C@@H](n2cnc3c2N=CNC[C@H]3O)C[C@@H]1O [Pentostatin]	0.461	0.689
CNC(=C[N+](=O)[O-])NCCSCc1ccc(CN(C)C)o1	0.32	0.742
CCC(CC)[C@H](NC(C)=O)[C@@H]1[C@H](O)[C@@H](C(=O)O)C[C@H]1NC(=N)N [Peramivir Trihydrate]	0.634	0.659
COc1cc(C)c(/C=C/C(C)=C/C=C/C(C)=C/C(=O)O)c(C)c1C [Acitretin]	0.0102	0.289
Cc1c2oc3c(C)ccc(C(=O)N[C@@H]4C(=O)N[C@H](C(C)C)C(=O)N5CCC[C@H]5C(=O)N(C)CC(=O)N(C)[C@@H](C(C)C)C(=O)O[C@@H]4C)c3nc-2c(C(=O)N[C@@H]2C(=O)N[C@H](C(C)C)C(=O)N3CCC[C@H]3C(=O)N(C)CC(=O)N(C)[C@@H](C(C)C)C(=O)O[C@@H]2C)c(N)c1=O	-0.00268	0.0533
COCCCOc1cc(C[C@@H](C[C@H](N)[C@@H](O)C[C@H](C(=O)NCC(C)(C)C(N)=O)C(C)C)C(C)C)ccc1OC	0.131	0.717
